# ChEMBL document CHEMBL4513216, “Probing the Open Global Health Chemical Diversity Library for Multistage-Active Starting Points for Next-Generation Antimalarials” (ACS Infect Dis, 2020)
# Hit rate of the full screen: of about 69,000 compounds, about 8,600 (12%) showed an effect of 50% or more. This excerpt belongs to a sample that is enriched for strong results.
# System: Plasmodium berghei
# Assay: Screen against P. berghei liver stage (PbLuc), transformed with Luciferase, at 10uM
# Type: functional, HepG2
# Details: tested at 10 uM
row,SMILES,INHIBITION [%]
1,Cc1nccc(N2CCC(=O)N(CC3CC3)C(C(C)C)C2)n1 (stereo not given),27.2
2,COc1cc(F)ccc1-c1cc(CO)ccn1,37.7
3,Cc1cn2c(n1)CCC(NC(=O)CCC1CC1)C2 (stereo not given),26.9
4,O=C(NCCc1c[nH]cn1)c1ccc(S(=O)(=O)NC2CCOC2)cc1 (stereo not given),4.68
5,Cc1oc(-c2nc(C#N)c(NC(C)C)o2)cc1S(=O)(=O)N1CCCC1,34.6
6,COC(=O)[C@H]1C[C@@H](O)CCN1S(=O)(=O)c1cc(C)c(Cl)cc1C,60.2
7,CCc1cc(NC(=O)C2CCCN(C(=O)NCC(C)C)C2)[nH]n1 (stereo not given),19.3
8,Cc1cc(Cc2ccc(S(=O)(=O)N3CCCC3)cc2)c(=O)[nH]n1,20.9
9,Cc1nn(C)c(N(C)C)c1CNCc1nnc2n1CCCCC2,-7.94
10,CNCC(=O)N1CCCC(c2cccc(Nc3nc(C)cc(C)n3)n2)C1 (stereo not given),33
11,Cc1occc1C(=O)NCC(=O)N(C)CCCOc1ccccc1,61
12,O=C1CNc2ncnc(N3CCN(Cc4cccc(F)c4)CC3)c2N1,55.7
13,O=S(=O)(C1CC1)N1CCOC2(CCCN(c3cccc(F)c3)C2)C1 (stereo not given),-57.1
14,CS(=O)(=O)NCc1cn2c(n1)CN(C(=O)c1ccc[nH]1)CC2,27.3
15,CCCn1cc(-c2ccnc(NC3CCc4ccccc43)n2)c(C)n1 (stereo not given),82.2
16,CC(C)NC(=O)C1CN(C(=O)N(C)C)CC12CCOCC2 (stereo not given),89.2
17,N#Cc1ncn(CCS(=O)(=O)c2ccc(Br)cc2)n1,41.4
18,Cc1[nH]ncc1C(=O)N1CCCN(Cc2nccn2C(C)C)CC1,53.65
19,Cc1nc(N(C)C)ncc1C(=O)N[C@@H]1CCc2ccccc21,27.4
20,CO[C@@H]1CCN(C(=O)c2ccsc2)[C@@H]2CN(CC3CC3)C[C@@H]21,-19.6
21,Cc1cc(C(=O)N2CCC3(CC2)CC(c2cccnc2)C(=O)N3)no1 (stereo not given),-31.3
22,c1cc(-c2ccc3c(c2)CCC32CCN(c3nncs3)CC2)co1,24.9
23,Cc1cc(Cl)ccc1S(=O)(=O)NCC(C)N1CCN(C)CC1 (stereo not given),68.3
24,CN(Cc1ccco1)[C@@H]1CN(Cc2ccncc2)C[C@@H]2CCCO[C@@H]21,23.5
25,COCC1COCCC12CCN(C(=O)CCc1ccccc1C)CC2 (stereo not given),-30.6

row,SMILES,INHIBITION [%]
1,CC1CCCN(Cc2ccc(CNC(=O)NCc3ccncc3)cc2)C1 (stereo not given),22.5
2,COCc1nc(C(=O)N2CCCC(n3ccnc3)C2)cs1 (stereo not given),59
3,CN(Cc1ccco1)C(=O)CN1CCOC(Cn2cccn2)C1 (stereo not given),-53.5
4,CCCSCC(=O)NCc1cccc(CN(C)CC)c1,39.8
5,NCCn1nc(C2CCN(Cc3ccccc3Cl)C2)c2nccnc21 (stereo not given),-49
6,CC[C@H]1COCCN1C(=O)CCCn1nnc(-c2ccc(F)cc2)n1,35
7,CCc1c(O)nc2nc(N3CCOCC3)nn2c1C,11
8,COCCc1noc(CN2CCCC2Cn2nc(C)cc2C)n1 (stereo not given),1.75
9,Cn1nnc2c1C(COCc1ccccn1)CN(Cc1ccoc1)C2 (stereo not given),49.2
10,Cc1ccoc1C(=O)N1CC[C@H]2C[C@H](c3nnc(C4CC4)o3)O[C@@H]2C1,54.8
11,O=C(NCCOc1ccc2c(c1)OCO2)N1CCCC(CO)C1 (stereo not given),-27.8
12,COc1ccc(CCCN(C)C(=O)c2cc(C(C)=O)c[nH]2)cc1OC,-46.6
13,O=C(C1CCOCC1)N1C[C@@H]2CC[C@H]1CN(C1Cc3ccccc3C1)C2,-59.3
14,CC(C)(C)c1nc(NS(=O)(=O)c2ccc(F)cc2)no1,51.6
15,CN(Cc1cnn(C)c1)C(=O)NCc1ccc2c(c1)OCCO2,-26.85
16,CCN(CC1CCCO1)C(=O)Nc1cc(C(N)=O)ccc1OC (stereo not given),2.3
17,Cc1ccc(S(=O)(=O)N2CCCC3(CCCN3S(C)(=O)=O)C2)cc1F (stereo not given),-21.1
18,CC(C)(N)C(=O)N1CCCC1c1cncc(Oc2ccc(F)cc2)n1 (stereo not given),31.1
19,Cc1nn(C)c(C)c1C1COCCN1C(=O)NC1CC1 (stereo not given),17.5
20,C1CC(CO[C@@H]2CC[C@H]3[C@H]2OCCN3CC2CC2)CCO1,-11.6
21,Cc1ccc(-c2cc(-c3c(C)nn(CCO)c3C)c(C#N)c(N)n2)cc1,14.1
22,Cn1cc(CC2CC(=O)N(Cc3ccccc3OC(F)F)C2=O)cn1 (stereo not given),33.1
23,COCCn1cc2c(n1)C(CNCc1cccc(OC)c1)OCC2 (stereo not given),17.4
24,CC(C)(C)OC(=O)NC(C)(C(N)=O)c1cccc(Cl)c1 (stereo not given),65.6
25,Cc1ccc(OCC(O)COC2CCOCC2)c(Br)c1 (stereo not given),-98.4

row,SMILES,INHIBITION [%]
1,c1ccc(-c2ccc(C3CNCCO3)nc2)cc1 (stereo not given),84
2,Cc1ccc(N2CC[C@@H]3[C@@H]2CCN3C(=O)Cc2cccs2)nn1,31.2
3,COCC(=O)N1CC[C@@H]2O[C@@H](COCc3csc(C)n3)CC[C@@H]21,27.3
4,O=C1[C@H]2CN(c3ncc(F)cn3)C[C@H]2CN1CC1CC1,42.6
5,COCC(=O)NCCC(=O)N1CCN(S(=O)(=O)c2cccc(Br)c2)CC1,63.8
6,Cc1nc(C(C)NCc2cc(O)c3cccc(F)c3n2)cs1 (stereo not given),-2.48
7,Cc1cccc(OCCCNC(=O)Cn2ccc(C)cc2=O)c1,-12.9
8,O=C(NCc1cn2c(n1)CN(Cc1cccc(F)c1)CC2)C1CCC1,-14.4
9,Cc1cc(C)nc(N2Cc3cnn(Cc4ccc(F)cc4)c3C2)n1,22.4
10,CCc1n[nH]c(C2CN(Cc3nc(C4CC4)no3)CCO2)n1 (stereo not given),64.9
11,CC(=O)N1CCN(C(=O)c2cnn(-c3ccccc3Cl)c2)CC1,56.1
12,COc1cc2cc(C(=O)NCC(=O)O)n(C)c2c(OC)c1OC,57.3
13,CC(=O)NC1CCCN(c2nc3ccccc3cc2CO)C1 (stereo not given),66.5
14,CC1CC2(CCN(C(=O)c3c[nH]cn3)CC2)c2ccccc21 (stereo not given),5.68
15,CN(C)C(=O)c1nc(-c2ccc(S(C)(=O)=O)cc2)c2cnccn12,16.8
16,Cc1ccc(=O)n(CC2(O)CCN(Cc3cnc(N(C)C)nc3)CC2)n1,14.7
17,CCN1CC2(CCC1=O)CCN(Cc1cccc(C#N)c1)CC2,33.4
18,CN(C)c1ncccc1CNC(=O)N1CCCC1c1ccsc1 (stereo not given),-0.847
19,Cc1nc(CN2CCc3ncnc(-c4ccccc4)c3CC2)cs1,6.6
20,CCN(C)S(=O)(=O)NCC1CCCN(Cc2ccccc2F)C1 (stereo not given),1.74
21,CCc1cnc(N2CC[C@H]3[C@@H]2CCC(=O)N3c2cccnc2)nc1,-24.1
22,CC[C@H](C)Nc1ncc(-c2ccn(C3CCN(C(C)=O)CC3)n2)cn1,24.8
23,Cc1nn(-c2ccc(C(=O)O)cc2)c2c1C(C(C)C)SCC(=O)N2 (stereo not given),-2.39
24,Cn1ccc(C(=O)NC2CCC23CCN(CC2CCOCC2)CC3)c1 (stereo not given),12
25,CCn1cc2c(n1)CN(Cc1ccc(F)cc1)CC2COCC1CC1 (stereo not given),70.7

row,SMILES,INHIBITION [%]
1,CCCC1(CO)CCCN(c2ncnc3c2c(C)nn3C)C1 (stereo not given),25.9
2,CC1CCN(C(=O)Cn2nc(Br)nc2Br)CC1,-12.7
3,c1ccc(-n2nnnc2CNCc2ccc3c(c2)OCCO3)cc1,34.9
4,COc1ccc([C@@H]2CN(Cc3ccncc3)C[C@H]2c2cc[nH]n2)cc1,39.3
5,CN(C)c1cc(C(=O)N2CCCN(Cc3nccn3C)CC2)ccn1,29.2
6,CC(C)C1CN(S(C)(=O)=O)CCCN1Cc1ccc(F)cc1 (stereo not given),24.3
7,Cc1ccc(C(=O)N(C)Cc2cc(Br)cs2)c(=O)[nH]1,15
8,O=C(CN1CCc2c(ncn2C2CC2)C1)NC1CCN(C2CC2)CC1,39.2
9,Cc1nc(CN2CCCC2c2noc(C3CC3)n2)nc2ccccc12 (stereo not given),80.25
10,Cc1oncc1C(=O)N1CC[C@H]2[C@@H]1CCC(=O)N2CC1CC1,55.4
11,c1coc(CN2CCOC3(COCCN(Cc4ccncc4)C3)C2)c1 (stereo not given),31.7
12,Cc1nc(CC(=O)NCCN2CCC(c3ccccc3C)C2)cs1 (stereo not given),42.4
13,O=C(NCCC1CN(Cc2c[nH]cn2)CCO1)Nc1ccccc1 (stereo not given),1.79
14,c1cc(CNCc2cccc3c2OCCO3)cc(Cn2cncn2)c1,-8.41
15,CS(=O)(=O)CCn1ccc(NC(=O)c2c(F)cccc2F)n1,46.1
16,Cn1c(CCNc2nccnc2C#N)nc2ccc(F)cc21,67.3
17,CSCC(=O)Nc1nccn1Cc1ccc(Br)cc1,50.8
18,Cn1cncc1CN1CCCC1c1cncc(Oc2ccc(F)cc2)n1 (stereo not given),67.7
19,Cc1noc(C)c1-c1cc(CCC2CN(CCC(N)=O)CCO2)ncn1 (stereo not given),-2.2555
20,Cc1ccsc1CNC(=O)NC1CCCc2c1cnn2CCO (stereo not given),13.4
21,Cc1nc(C)n(CC2CCCCN2Cc2cnc(C)s2)n1 (stereo not given),30.6
22,Cc1cnn(CC(=O)N2CCCN(Cc3cnn(C(C)C)c3)CC2)c1,33.7
23,Cc1nc(COc2ccc(OCC(N)=O)cc2)oc1C,-120
24,Cc1cc(S(=O)(=O)NCC[S+](C)[O-])c(F)cc1F (stereo not given),37.6
25,Cc1cc(CN2CCc3nc(C)n(C)c(=O)c3CC2)[nH]n1,45.6
